FECH block: inhibitors of human ferrochelatase; calls only at 10 µM (by protocol); 20,000 compounds, 3.3% hits; P22830; AID 1671448; purified FECH, Ni-mesoporphyrin absorbance 550 nm;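 active = enzyme reaction rate more than 3 SD below the solvent-only control wells on the same plate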;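 note: lower slope than DMSO wells means FECH inhibition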
Target sequence (P22830 whole entry, looked up): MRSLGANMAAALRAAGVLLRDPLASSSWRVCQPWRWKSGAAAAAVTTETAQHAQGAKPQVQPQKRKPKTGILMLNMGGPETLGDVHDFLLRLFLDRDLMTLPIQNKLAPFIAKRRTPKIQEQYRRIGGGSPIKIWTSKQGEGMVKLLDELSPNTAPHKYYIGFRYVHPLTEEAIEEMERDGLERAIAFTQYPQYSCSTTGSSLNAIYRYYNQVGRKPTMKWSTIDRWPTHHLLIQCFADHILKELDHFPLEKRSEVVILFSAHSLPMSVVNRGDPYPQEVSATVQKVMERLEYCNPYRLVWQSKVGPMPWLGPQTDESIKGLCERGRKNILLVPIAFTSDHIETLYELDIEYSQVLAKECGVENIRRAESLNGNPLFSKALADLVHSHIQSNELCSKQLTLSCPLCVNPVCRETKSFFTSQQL
Each line names hits and unclear results; the compound was inactive in the other large screens. The full list was thinned out, with hits kept by preference.

CCOc1ccc(N(Cc2nc3nc(C)cc(C)n3n2)C(=O)c2ccc(C)cc2)cc1	FECH block active
COc1ccc(C2C=C(c3ccccc3)Nc3nc(NC(=O)c4ccc(Cl)cc4)nn32)cc1 (stereo not given)	none
Cc1ccc(C2(CN3CCN4C(=O)CN(C)C(=O)C4C3)CCNCC2)nc1 (stereo not given)	none
CC(=O)N1CCn2nc(C(=O)N3CCCC3c3ccccc3C)cc2C1 (stereo not given)	none
CCCc1cc(=O)n2[nH]c(CNc3ccc(Cl)cc3)nc2n1	FECH block active
CC(C)CNC(=O)c1nc[nH]c1C(=O)NCC(C)(C)C	none
O=S(=O)(Cc1ccccc1)N1CCN(c2cc(-c3ccc(F)cc3)ncn2)CC1	none
CCC1c2cccn2CCN1C(=O)c1ccc(CSc2ncn[nH]2)o1 (stereo not given)	none
CCOC(=O)c1cc2n(n1)CC(C)(C(=O)NCCC(C)C)N(c1ccccc1C)C2=O (stereo not given)	none
Cn1c(=O)c(C(=O)N2CCN(c3ncccn3)CC2)nc2ccccc21	none
O=C(Nc1nc2n(n1)C(c1ccccc1)C=C(c1ccc(Cl)cc1)N2)c1ccccc1 (stereo not given)	none
Clc1ccccc1CCNc1ncnc2oc3c(c12)CCCC3	FECH block active
COc1ccc(C(=O)NC2CC(=O)N(c3cccc(F)c3)C2)c(OC)c1 (stereo not given)	none
Cc1cc(C)cc(Nc2nc(N3CCN(CCO)CC3)nc3c2cnn3-c2ccccc2)c1	none
CCCNC(=O)Cn1c(=O)n(Cc2ccc(C(=O)NC)cc2)c(=O)c2cc(OC)c(OC)cc21	none
CC(C)NCc1cc(=O)n2[nH]c(NCc3ccccc3)nc2n1	none
O=C(Nc1ccccc1)c1cc2n(n1)CCN(C(=O)c1cnoc1C1CC1)C2	none
Cc1cccc(CN2CCCN(CC(=O)Nc3ccc(C)cc3C)S2(=O)=O)c1	FECH block active
O=C(NC1CCc2ccccc21)c1nc[nH]c1C(=O)NCc1ccccn1 (stereo not given)	FECH block active
CCOc1ccccc1-c1nc(CSc2nc(C)c(Cc3ccccc3)c(=O)[nH]2)c(C)o1	none
Cc1ccc(Cl)cc1NC(=O)N1CCC(n2cnc3cccnc32)CC1	none
COc1ccc(C(=O)N(Cc2nc3nc(C)cc(C)n3n2)c2ccccc2)cc1	none
CN1CCN(C(=O)CN2C(=O)C3CCCCN3c3ccc(C(=O)N(C)C)cc32)CC1 (stereo not given)	none
CCc1nc2nc(C)c(NC(=O)Nc3cccc(C(F)(F)F)c3)c(=O)n2[nH]1	none
NS(=O)(=O)c1ccc(NC(=O)c2csnn2)cc1	none
CCN1C(=O)C2(c3ccccc31)C(C(=O)Nc1cc(C)cc(C)c1)CC1CSCN12 (stereo not given)	none
Cc1ccc(Cl)cc1NC(=O)CN1CCCN(Cc2ccccc2)S1(=O)=O	none
Cc1ccc(C(=O)Nc2nc3n(n2)C(c2ccc(Cl)cc2)C=C(c2ccc(C)cc2)N3)cc1 (stereo not given)	FECH block active
Cc1ccnc(NCCNCC(=O)Nc2cnccn2)c1	none
CCC1CN(C(=O)c2ccc3n[nH]nc3c2)CCC(=O)N1Cc1ccccc1 (stereo not given)	none
CCN1C(SCC(=O)Nc2cc(Cl)ccc2OC)=NS(=O)(=O)c2ccccc21	none
CS(=O)(=O)Nc1nc2n(n1)C(c1ccccc1Cl)C=C(c1ccc(Br)cc1)N2 (stereo not given)	none
CCc1ccc(C(=O)Nc2ccccc2Sc2c(C)c(C)nc3nc(-c4ccccc4)nn23)cc1	none
CCc1ccc(-c2nccn2CCc2ccccn2)nc1	none
Cc1nn(CCC(=O)N2CCOC3(CNCCOC3)C2)c(C)c1C (stereo not given)	none
Cc1ccc(NC(=O)CN2CCCN(Cc3ccc(Cl)cc3)S2(=O)=O)c(C)c1	none
CCCCn1ccnc1-c1c(C)cc(O)cc1C	none
Cc1cccc(NS(=O)(=O)c2ccc(N)c(S(N)(=O)=O)c2)c1	none
Cn1cc(CN(Cc2cc3cc4c(cc3[nH]c2=O)OCO4)C2CC2)cn1	none
Cc1ccc(C(=O)Nc2nc3n(n2)C(c2ccc(F)cc2)C=C(c2ccccc2)N3)cc1 (stereo not given)	none
Cc1ccc(CN2CCCN(CC(=O)Nc3ccc(C)cc3C)S2(=O)=O)cc1	none
CCCc1cc(=O)n2[nH]c(CNc3c(C)cccc3C)nc2n1	none
CCOc1ccc(CNC(=O)Cn2nc(N3CCN(c4ccc(F)cc4)CC3)ccc2=O)cc1	none
Cc1ccc(OCC(=O)Nc2cccc(OCc3cc(=O)n4cc(Cl)ccc4n3)c2)cc1	none
CCC(=O)Nc1nc2n(n1)C(c1ccccc1)C=C(c1ccc(Cl)cc1)N2 (stereo not given)	none
O=C(CCN1CCCC1)N1CCCC(N2CCN(c3ccccc3)CC2)C1 (stereo not given)	none
COc1cccc(NC(=O)Nc2c(C)nc3nc(C)[nH]n3c2=O)c1	none
O=C(NCc1ccccn1)c1nc[nH]c1C(=O)NCc1cccc(C(F)(F)F)c1	FECH block active
CCOc1ccc(S(=O)(=O)N2CCC(n3c(C(F)(F)F)nc4cccnc43)CC2)cc1	none
O=C(NCc1ccccn1)c1nc[nH]c1C(=O)NCc1ccccn1	FECH block active
COc1cccc(NCc2nc3nc(C)c(Cc4ccc(Cl)cc4)c(=O)n3[nH]2)c1	FECH block active
O=S(=O)(NCc1nc2cccnc2n1C1CCCC1)c1ccc(Cl)cc1	none
CN(Cc1cc(C(C)(C)C)n[nH]1)Cc1ccnc2ccccc12	none
CCOc1ccc(N(Cc2nc3nc(C)cc(C)n3n2)C(=O)c2ccccc2C)cc1	none
COc1cccc(-c2cc(N3CCN(C(=O)NC(C)C)CC3)ncn2)c1	none
Cc1ccc(CNc2ncnc3oc4c(c23)CCCC4)o1	none
CN1CC(=O)N(CC(=O)Nc2ccc(F)c(Cl)c2)c2ccccc2C1=O	FECH block active
CCC1=C(c2ccc(OC)cc2)S(=O)(=O)N(CC(=O)NCc2cccc(Br)c2)C1=O	none
Cc1cccc(C(=O)N(Cc2nc3nc(C)cc(C)n3n2)c2cccc(C)c2)c1	none
CCCNC(=O)c1[nH]cnc1C(=O)NC1CCc2ccccc21 (stereo not given)	none
CCOC(=O)CCc1c(C)nc2nc(CNc3cccc(C(F)(F)F)c3)[nH]n2c1=O	FECH block active
OC(Cc1ccccc1)Cn1cnc(-c2ccccc2)c1-c1cccnc1 (stereo not given)	none
Cc1cccc(C(=O)Nc2nc3n(n2)C(c2ccccc2Cl)C=C(c2ccc(Cl)cc2)N3)c1 (stereo not given)	none
Cc1ccc(S(=O)(=O)N2CCN(c3nc(C)cc(N4CCOCC4)n3)CC2)c(C)c1	none
CCCC(=O)Nc1nc2n(n1)C(c1ccccc1)C=C(c1ccc(Cl)cc1)N2 (stereo not given)	none
COc1ccc(C)cc1NC(=O)CN1C(=O)CC(c2ccc(Br)s2)=Nc2ccccc21	none
Cc1ccc(C2=CC(c3ccc(C)cc3)n3nc(NC(=O)c4cccc(Cl)c4)nc3N2)cc1 (stereo not given)	FECH block active
Cc1ccc(CN2CCCN(CC(=O)NCCc3ccccc3)S2(=O)=O)cc1	none
CCN1CCN(CCNC(=O)CC2CCN(S(=O)(=O)c3ccccc3)CC2)CC1	none
Cc1cc(Cl)ccc1Nc1c(-c2ccc3c(c2)CCCC3)c(=O)c1=O	none
C=CCOc1cccc(NC(=O)CN2c3ccc(Br)cc3-c3ccccc3S2(=O)=O)c1	none
CCC(C)NC(=O)Cn1c(=O)n(Cc2ccc(C(=O)NC)cc2)c(=O)c2cc(OC)c(OC)cc21 (stereo not given)	FECH block active
Cc1ccc(N(Cc2nc3nc(C)cc(C)n3n2)C(=O)c2ccc(C(C)(C)C)cc2)cc1	FECH block active

Source: PubChem (Corson Lab, School of Medicine, Indiana University)
